TbPYK inhibitor – qHTS of Trypanosoma Brucei Inhibitors. TbPYK enzyme, Kinase-Glo Plus ATP luminescence, 45 min. Potency, µM (doses to about 76.8 µM), most hits filed as inhibitors. 410,000 tested, 0.12% active. AID 624173, 2012; further: nearly all actives have a fitted effect of over 50% in size
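T. brucei PYK with substrate was exposed to pin-transferred compounds across a concentration series, then started with 130 uM ADP (final). After 45 min at room temperature, Kinase-Glo Plus luminescence was read, normalized and curve-fitted.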
LmPK inhibitor – qHTS Assay for Inhibitors of Leishmania Mexicana Pyruvate Kinase (LmPK). Q27686. purified LmPK, Kinase-Glo ATP luminescence, 1 h. Potency, µM (doses to about 57.5 µM), most hits filed as inhibitors. 290,000 tested, 0.37% active. AID 1721, 2009
Target sequence (Q27686 whole entry, looked up): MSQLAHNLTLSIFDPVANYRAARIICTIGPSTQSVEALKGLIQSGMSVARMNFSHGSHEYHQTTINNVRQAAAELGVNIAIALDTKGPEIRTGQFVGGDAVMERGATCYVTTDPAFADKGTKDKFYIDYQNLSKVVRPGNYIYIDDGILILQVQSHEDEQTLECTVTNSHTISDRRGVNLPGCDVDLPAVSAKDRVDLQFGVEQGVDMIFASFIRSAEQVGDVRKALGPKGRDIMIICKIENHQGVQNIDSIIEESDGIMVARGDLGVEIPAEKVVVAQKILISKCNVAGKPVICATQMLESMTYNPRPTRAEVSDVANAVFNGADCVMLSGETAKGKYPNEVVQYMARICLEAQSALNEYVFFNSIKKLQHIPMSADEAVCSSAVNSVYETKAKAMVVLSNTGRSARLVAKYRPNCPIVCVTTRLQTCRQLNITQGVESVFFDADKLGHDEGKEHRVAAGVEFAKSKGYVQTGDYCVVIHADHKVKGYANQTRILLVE
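Kinase-Glo luminescence read after 1 h RT reaction of 0.1 nM LmPK with 0.5 mM PEP and 0.1 mM ADP. Activity scaled between uninhibited and enzyme-free controls.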
NS1 function inh – qHTS Assay for Inhibitors of Influenza NS1 Protein Function. 270,000 tested, 0.4% active. AID 2326, 2010. Potency, µM (highest dose often 46.1 µM); calls by dose curve; further: actives are rising curves; nearly all actives have a fitted effect of over 50% in size
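Compounds were scored for reversing the slow growth caused by influenza A NS1 in S. cerevisiae, measured by optical density at 600 nm. Assay medium contained 2% galactose at pH 6.0; NS1-free yeast of the same strain were the positive control.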
Shiga toxin inh – A qHTS for Small Molecule Inhibitors of Shiga Toxin; Vero cells, Shiga toxin protein synthesis inhibition reporter; inhibition, % at 38.7 µM; 290,000 tested, 9.2% active; in the data active means inhibition mostly above about 28%, no sharp cut-off; inactive means mostly below about 43%
CHX counter – Cycloheximide Counterscreen for Small Molecule Inhibitors of Shiga Toxin. cell reporter, cycloheximide protein synthesis inhibition counterscreen. max response, %. 300,000 tested, 12% active; in the data active means max response mostly above about 13%, no sharp cut-off; inactive means mostly below about 14%; further: read at 38.3 µM for the half of the compounds with a filed dose
SARS PLpro yeast – qHTS of Yeast-based Assay for SARS-CoV PLP; S. cerevisiae expressing SARS-CoV PLpro, growth rescue; Potency, µM (series often up to 32.9 µM), most hits filed as activators; 330,000 tested, 0.19% active; AID 485353, 2010; calls by dose curve; further: nearly all actives have a fitted effect of over 55% in size
Of the large screens only hits and unclear results are named; the others gave an inactive call; ! = not active in a repeat. This excerpt belongs to a sample that is enriched for hits. Unless noted, the call rests on the fitted dose curve; in most records, active means well fitted curve in the direction sought with a large enough effect; inconclusive means small, poorly fitted or top-dose-only effect, or another doubt; inactive means no such curve, though single readings can be large; an effect the other way counts as inactive or inconclusive.

CCOC(=O)Oc1ccc2c(=O)c(Oc3cccc(C)c3)coc2c1	CHX counter 21
O=C(c1ccc(C#CC2(O)CCCCC2)cc1)N1CCN(Cc2ccccc2)CC1	none
COc1cc(-c2oc3cc(O)cc(O)c3c(=O)c2O)ccc1O	Shiga toxin inh 49, CHX counter 48! (no result: TbPYK inhibitor, LmPK inhibitor, NS1 function inh, SARS PLpro yeast)
O=C(N/N=C/c1ccc(Cl)cc1Cl)c1cccc(N2CCCC2=O)c1	CHX counter 16
O=c1c(-c2n[nH]c(=S)n2-c2ccccc2)cccn1Cc1cccc(Cl)c1	TbPYK inhibitor 13µM (no result: NS1 function inh)
CN(C)c1ccc(C(=O)Nc2sc(Nc3ccccc3)nc2C(N)=O)cc1	none (no result: LmPK inhibitor, NS1 function inh, Shiga toxin inh, CHX counter, SARS PLpro yeast)
CC(=O)c1sc(NC(=O)C2CCCN2S(=O)(=O)c2ccccc2F)nc1C (configuration not stated)	none (no result: LmPK inhibitor, NS1 function inh, Shiga toxin inh, CHX counter)
CC[C@@]1(c2ccccc2OC)C(=O)N(C(=O)OC)N1C(=O)OC	Shiga toxin inh 24, CHX counter 25
CCOc1ccc2c(ccc(/C=C\c3cc(C)c4cccnc4c3O)[n+]2C)c1	none (no result: TbPYK inhibitor, LmPK inhibitor, Shiga toxin inh, CHX counter, SARS PLpro yeast)
Cn1sc(NC(=O)c2cccc(Cl)c2)nc1=O	Shiga toxin inh 51
COc1ccccc1NC(=O)CSc1nnc(-c2ccc(NC(C)=O)cc2)n1C	TbPYK inhibitor inconclusive
Cc1cccc(C(=O)NC2CCN(C(=O)Nc3ccc(F)cc3)CC2)c1	none
CC(C)(C)OC(=O)N1CCCC(C(=O)Nc2cccc(C(=O)N3CCOCC3)c2)C1 (configuration not stated)	none (no result: LmPK inhibitor, NS1 function inh, Shiga toxin inh, CHX counter, SARS PLpro yeast)
CN1CCN(C(=S)NC(=O)/C=C/c2cccs2)CC1	CHX counter 22
CCCCNC(=O)CSc1nc2cc3c(cc2c(=O)n1CCCCCC(=O)NCc1ccc(OC)cc1)OCO3	none (no result: LmPK inhibitor, NS1 function inh, Shiga toxin inh, CHX counter, SARS PLpro yeast)
O=C(NCc1ccccc1)C1c2ccccc2OCC(=O)N1Cc1ccc2c(c1)OCO2 (configuration not stated)	none (no result: LmPK inhibitor, NS1 function inh, Shiga toxin inh, CHX counter, SARS PLpro yeast)
O=C(O)c1cc(NCc2cccs2)ccc1N1CCOCC1	none
O=C(CSc1nnc(NC(=O)c2ccccc2)s1)NCc1ccco1	Shiga toxin inh 41, CHX counter 40
COc1ccc(/C=C/C(=O)c2ccc(OC)cc2OC)cc1	Shiga toxin inh 47.7, CHX counter 37.2
N#C/C(=N\Nc1ccc(Br)cc1)C(=N)N1CCOCC1	Shiga toxin inh 107, CHX counter 69 (no result: NS1 function inh)
CN1C(=O)C2(OCC(CO)([N+](=O)[O-])CO2)c2ccccc21 (configuration not stated)	NS1 function inh inconclusive, Shiga toxin inh 51, CHX counter 14
COc1ccc(CNc2nc(-c3cccnc3)nn2C(=O)c2cccs2)cc1	CHX counter 28.9
C[N+]12CCCC[C@@H]1CCC(=C(c1cccs1)c1cccs1)C2 (some centres not stated)	none (no result: LmPK inhibitor, NS1 function inh, Shiga toxin inh, CHX counter, SARS PLpro yeast)
Cc1cccc(N2CCN(C(=O)c3ccc4nc(N5CCCCC5)sc4c3)CC2)c1C	none
COc1ccc(C(c2oc(CO)cc(=O)c2O)c2oc(CO)cc(=O)c2O)cc1OC	SARS PLpro yeast 7.94µM (no result: NS1 function inh)
CCc1ccc(-n2cnc3cc(C(=O)NCC(OC)OC)ccc32)cc1	none
COc1ccc(NC(=S)N(Cc2ccc(N(C)C)cc2)Cc2ccco2)cc1	CHX counter 14
C[C@H](c1ccccc1)N1C[C@H](COCc2ccccc2)Oc2cc(N3CC[C@H](N(C)C)C3)ccc2S1(=O)=O	none (no result: LmPK inhibitor, NS1 function inh, Shiga toxin inh, CHX counter, SARS PLpro yeast)
Cc1ccc(C)c(OCC(=O)Nc2ccc3c(c2)OCO3)c1C	none
CCCOc1cccc(C2c3c(oc4ccc(F)cc4c3=O)C(=O)N2Cc2ccc3c(c2)OCO3)c1 (configuration not stated)	none (no result: LmPK inhibitor, NS1 function inh, Shiga toxin inh, CHX counter, SARS PLpro yeast)
O=C(CSc1ccc(-c2ccco2)nn1)c1ccccc1	TbPYK inhibitor inconclusive, Shiga toxin inh 32, CHX counter 24
CC(C)OC(=O)c1cn(Cc2c(F)cccc2F)c2sc(-c3ccc(NC(=O)C(C)C)cc3)c(CN(C)Cc3ccccc3)c2c1=O	none (no result: TbPYK inhibitor, LmPK inhibitor, NS1 function inh, SARS PLpro yeast)
Cc1ccc(NC(=O)c2ccnc(C(C)(C)C)c2)cc1	Shiga toxin inh 71, CHX counter 16
Cc1csc(-c2coc3cc(O)cc(C)c3c2=O)n1	LmPK inhibitor inconclusive, Shiga toxin inh 108, CHX counter 30
CCc1cc2cc(C(=O)N3CCN(Cc4ccccc4)CC3)sc2s1	Shiga toxin inh 49.2, CHX counter 21.9 (no result: SARS PLpro yeast)
O=C(COc1cc(Cl)c(Cl)cc1Cl)Nc1cccc(O)c1	Shiga toxin inh 115.1, CHX counter 38.1
Cc1cc(C(=O)CN2C(=O)C3CC=CCC3C2=O)c(C)n1-c1ccccc1 (configuration not stated)	Shiga toxin inh 111.4, CHX counter 57.8

High-throughput results: PubChem, National Center for Advancing Translational Sciences (NCATS)
